The values below come from PubChem BioAssay (NCI).

About 83,000 compounds went through this panel and 20% of them were active in at least one assay; those are over-represented in the sample as a whole.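 In brief: 96-well plates, 48 h treatment, single concentration, percent growth endpoint.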 Unmarked numbers belong to inactive results. Calls of active or inactive are those of the source. Rule for the calls: active = growth percent below 10; inactive = the rest.

In the first assay the test system is PC-3 prostate. Put plainly: NCI-60 one-dose screen, 48 h (100 = growth as untreated, 0 = no growth, -100 = all killed). To be noted: 10 µM unless noted.
In the case of `COc1cc(F)c(F)c(Nc2ccc(I)cc2F)c1NS(=O)(=O)C1(C[C@H](O)CO)CC1`, the growth was 48.9%.
For `Nc1ccc(S(=O)(=O)O)c2cc(S(=O)(=O)O)cc(O)c12`, the growth is 97.8%.
Still for that read-out and setting: the figure for `COc1cc2ncnc(Nc3ccc(F)c(Cl)c3)c2cc1NC(=O)/C=C/CN1CCCCC1` is -58.3% (active).
The same measure, in the same setting: the figure for `COc1ccc(C(=O)N2c3ccccc3Sc3ccccc32)c(F)c1` is 29.8%; for `O=S1(=O)OC(c2ccc(O)c(Cl)c2)(c2ccc(O)c(Cl)c2)c2ccccc21` it is 77.8%; for `C[C@H](NC(=O)c1c(N)nn2cccnc12)c1cc2cccc(C#Cc3cnn(C)c3)c2c(=O)n1-c1ccccc1` it is 18.9%.
Still for that read-out and setting: the figure for `Cc1cc(O)cc(-c2c(-c3ccnc(-c4cccnc4)c3)cnn2C)c1` is 47.8%; for `CN1CCN(CCOc2cc(OC3CCOCC3)c3c(Nc4c(Cl)ccc5c4OCO5)ncnc3c2)CC1` it is 71%.

A further assay concerns SK-MEL-5 melanoma. The assay is described as above. To be noted: 10 µM unless noted.
Consider `CC(C)(C)c1ccc(Cn2cc(CSc3nc4ccccc4s3)nn2)cc1`, for which the growth is 106%.
Take `CCN1CCN(Cc2ccc(Cc3ncc(F)c(-c4cc(F)c5nc(C)n(C(C)C)c5c4)n3)nc2)CC1`: the growth was 34.2%.
Same read-out and setting: with `CC(=O)NCC(=O)N1[C@@H]2CC[C@H]1c1ccc(Nc3ncc(C(F)(F)F)c(NC4CCC4)n3)cc12` the figure was 58.1% [2.5 µM]; with `O=C(NOCCO)c1cc(CN2OCCCC2=O)c(F)c(F)c1Nc1ccc(I)cc1F`, 45.7%; with `CC(C)CC(=O)Nc1n[nH]c2c1CN(C(=O)C1CCN(C)CC1)C2(C)C`, -35.7% (active).
On the same count and under the same terms, with `Cc1ccc(N)cc1CN1C(=O)c2ccccc2C1=O` the figure was 103%; with `COCc1c(-c2ccc(NC(=O)Nc3cc(C(F)(F)F)ccc3F)c(F)c2)c2c(N)ncnn2c1CN1CCOCC1`, -78.9% (active).
As for `O=C(CNc1nc2ccccc2s1)Nc1ccc(-c2nc3ccccc3s2)cc1`, the growth is 103%.
Still for that read-out and setting: with `N#CC[C@H](C1CCCC1)n1cc(-c2ncnc3[nH]ccc23)cn1` the figure was 84.8%; with `C=CC(=O)Nc1cc2c(Nc3ccc(F)c(Cl)c3)ncnc2cc1C#CC(C)(C)N1CCN(C)CC1`, -98.4% (active); with `CC(=O)C1=C(C)NC(SCc2nnc(-c3ccc(C)cc3)o2)=NC1c1ccc(F)cc1` (configuration not stated), 99%.
Same read-out and setting: with `CNC(=O)c1ccc(Nc2ncc(C(F)(F)F)c(NCc3nccnc3N(C)S(C)(=O)=O)n2)cc1` the figure was -49.5% (active); with `C/C=C/C=N/NC(=S)Nc1ccccc1`, 104%.
Same read-out and setting: with `COc1cc(N2CCC(N(C)C)CC2)ccc1Nc1ncc(Cl)c(Nc2ccccc2P(C)(C)=O)n1` the figure was 16.5%; with `CN1CCN(CCCOc2cccc3nc(Nc4ccc(Cl)c(C(F)(F)F)c4)ccc23)CC1`, 41.5%; with `C#Cc1cccc(Nc2ncnc3cc(OC)c(OCCCCCCC(=O)NO)cc23)c1`, -91.4% (active).
Consider `Cc1ccc(-n2nc(C(C)(C)C)cc2NC(=O)NCc2cc(F)ccc2Oc2ccc3c(cnn3CCO)c2)cc1`, for which the growth is -19.5% (active).
Still for that read-out and setting: with `Cn1ccnc1C(=O)/C=C/c1ccc(CC(=O)Nc2ccc(Br)cc2)cc1` the figure was 62.9%.
For the compound `Cc1[nH]n(C(N)=S)c(=O)c1N=Nc1ccc(S(=O)(=O)Nc2ccncn2)cc1`, the growth is 94.6%.
On to `Cc1[nH]c(/C=C2\C(=O)Nc3ccc(F)cc32)c(C)c1C(=O)NC[C@H](O)CN1CCOCC1`, for which the growth was 21.4%.
Same read-out and setting: the figure for `Cn1ncc(Cl)c1-c1cc(C(=O)N[C@H](CN)Cc2cccc(F)c2)sc1Cl` is -96.1% (active); for `Cn1cc(-c2ncnc3ccc(-c4cnc(Cl)c(NS(C)(=O)=O)c4)cc23)c2ccccc21` it is -14.6% (active).
Same read-out and setting: with `O=[N+]([O-])c1cc(Br)cc2c1[nH]c1ccc(Br)cc12` the figure was 88.1%.
The same measure, in the same setting: the figure for `COc1ccc2c(OCc3nnc4ccc(-c5ccccc5)nn34)ccnc2c1` is 91.9% [2.5 µM]; for `CC(=O)O[C@]1(C)C[C@H](O)[C@]2(O)C=CO[C@H](O[C@@H]3O[C@H](CO)[C@@H](O)[C@H](O)[C@H]3O)[C@@H]21` it is 103%; for `COc1cc2cc(NCc3ccc(F)cc3)nc(C)c2cc1OC` it is 38.3%.
Consider `O=C(Nc1nc2cccc(-c3ccc(CN4CCS(=O)(=O)CC4)cc3)n2n1)C1CC1`, for which the growth is 74.6%.
Regarding `N#Cc1c(-c2ccc(Cl)cc2)csc1NC(=O)Nc1cccc(C(F)(F)F)c1`, the growth was 22.4%.
Same read-out and setting: with `O=C(c1ccc(/C=C/c2n[nH]c3ccccc23)cc1)N1CCNCC1` the figure was 53.1%.
The same measure, in the same setting: the figure for `Cc1cnc(Nc2ccc(OCCN3CCCC3)cc2)nc1Nc1cccc(S(=O)(=O)NC(C)(C)C)c1` is -90.4% (active).
The same measure, in the same setting: with `CO[C@H]1C[C@@H]2CC[C@@H](C)[C@@](O)(O2)C(=O)C(=O)N2CCCC[C@H]2C(=O)O[C@H]([C@H](C)C[C@@H]2CC[C@@H](OCCO)[C@H](OC)C2)CC(=O)[C@H](C)/C=C(\C)[C@@H](O)[C@H](OC)C(=O)[C@H](C)C[C@H](C)\C=C/C=C/C=C/1C` the figure was 63.5%; with `COc1cc(F)c(F)c(Nc2ccc(I)cc2F)c1NS(=O)(=O)C1(C[C@H](O)CO)CC1`, 19.1%.
For `Nc1ccc(S(=O)(=O)O)c2cc(S(=O)(=O)O)cc(O)c12`, the growth was 103%.
With `COc1cc2ncnc(Nc3ccc(F)c(Cl)c3)c2cc1NC(=O)/C=C/CN1CCCCC1`, the growth was -99.8% (active).
Turning to `COc1ccc(C(=O)N2c3ccccc3Sc3ccccc32)c(F)c1`, the growth is 15.7%.
Still for that read-out and setting: the figure for `O=S1(=O)OC(c2ccc(O)c(Cl)c2)(c2ccc(O)c(Cl)c2)c2ccccc21` is 95.9%; for `C[C@H](NC(=O)c1c(N)nn2cccnc12)c1cc2cccc(C#Cc3cnn(C)c3)c2c(=O)n1-c1ccccc1` it is 44%.
Still for that read-out and setting: with `Cc1cc(O)cc(-c2c(-c3ccnc(-c4cccnc4)c3)cnn2C)c1` the figure was 56.5%; with `CN1CCN(CCOc2cc(OC3CCOCC3)c3c(Nc4c(Cl)ccc5c4OCO5)ncnc3c2)CC1`, 87.4%.
